NPC1 promoter act: qHTS Assay for NPC1 Promoter Activators | Huh7 NPC1 promoter luciferase reporter, 24 h | 2.4% of 320,000 active | Potency, µM (doses to about 9.22 µM), for inactives: at the top dose activation, usual class: activators; also: % of control where 0% means no effect; nearly all actives have a fitted effect of over 60% in size
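Huh7 cells stably carrying NPC1 promoter–luciferase, plated in Opti-MEM with 10% FBS for 2 h, were exposed to compound in DMSO for 24 h at 37 °C; luciferase reagent was added for 10 min and luminescence read.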
SMN2 splice up: qHTS Assay for Enhancers of SMN2 Splice Variant Expression; HEK293 SMN2-luciferase splicing reporter, luminescence, 30-36 h; Potency, µM (doses to about 46.1 µM), for the others: at the top dose activity change, positive = activation, most hits filed as activators; 2.8% of 210,000 active; also: % of control where 0% means no effect; nearly all actives have a fitted effect of over 55% in size
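HEK293 cells carry an SMN2 […]–luciferase reporter in which exon 7 inclusion puts luciferase in frame. Cells were plated 10-12 h before compound addition, then incubated 30-36 h at 37C. ONE-Glo luminescence was read; sodium butyrate at 4.5 mM final served as control.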
ELG1 genotoxic: qHTS screen for small molecules that induce genotoxicity in human embryonic kidney (HEK293T) cells expressing luciferase-tagged ELG1 | 1.3% of 330,000 active | AID 504466, 2011 | Potency, µM (titrated, usually from 46 µM), for the others: at the top dose activity change, positive = activation, hits mostly activators | HEK293T ELG1-luciferase reporter, luminescence, 16 h; also: % of control where 0% means no effect; nearly all actives have a fitted effect of over 60% in size
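Screening used a luciferase reporter fused to human ELG1 in HEK293T cells. Luminescence was read on a CCD plate imager after 16 hr exposure and 30 min ONE-Glo incubation.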
FLuc counter: qHTS profiling assay for firefly luciferase inhibitor/activator using purifed enzyme and Km concentrations of substrates (counterscreen for miR-21 project); Luciferin 4-monooxygenase (Photinus pyralis), P08659; Potency, µM (top dose mostly 57.5 µM), without a hit: at the top dose activity change, negative = inhibition, usual class: inhibitors; 6.9% of 360,000 active; purified FLuc, Km substrates, luminescence inhibition; AID 588342, 2011;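 also: plate controls were vehicle for no effect and reference inhibitor for full effect; nearly all actives have a fitted effect of over 55% in size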
Target sequence (P08659 whole entry, looked up): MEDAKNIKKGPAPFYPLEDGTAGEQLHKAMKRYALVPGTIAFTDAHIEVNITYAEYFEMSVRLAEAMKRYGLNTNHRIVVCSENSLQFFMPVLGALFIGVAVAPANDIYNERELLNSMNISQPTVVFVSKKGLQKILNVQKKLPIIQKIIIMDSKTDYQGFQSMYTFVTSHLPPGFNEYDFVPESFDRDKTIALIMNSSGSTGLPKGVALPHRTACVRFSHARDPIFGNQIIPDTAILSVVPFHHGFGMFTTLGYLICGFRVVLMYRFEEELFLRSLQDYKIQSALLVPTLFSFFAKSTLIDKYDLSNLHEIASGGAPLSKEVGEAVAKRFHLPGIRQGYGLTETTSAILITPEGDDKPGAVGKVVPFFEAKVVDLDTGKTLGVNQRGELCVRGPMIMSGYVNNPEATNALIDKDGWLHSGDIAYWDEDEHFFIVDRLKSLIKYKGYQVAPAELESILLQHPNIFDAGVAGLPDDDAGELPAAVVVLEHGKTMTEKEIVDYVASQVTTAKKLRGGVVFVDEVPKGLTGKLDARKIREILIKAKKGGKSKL
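Purified P. pyralis luciferase (10nM final) with 10uM D-luciferin and 10uM ATP (Km levels) in 50mM Tris acetate pH 7.5, 10mM Mg acetate, 0.01% Tween-20, 0.05% BSA; qHTS 6-point titration, ~60 µM downward; luminescence read.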
Rab9 prom act: qHTS Assay for Rab9 Promoter Activators; 2.8% of 320,000 active; Potency, µM (titrated, usually from 9.22 µM), for the others: at the highest dose activation, negative = inhibition, hits mostly activators; Huh7 Rab9 promoter-luciferase reporter, luminescence, 24 h; also: % of control where 0% means no effect; nearly all actives have a fitted effect of over 60% in size
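Using Huh7 cells stably transfected with Rab9 promoter–luciferase, compounds were incubated 24 h at 37 °C, 5% CO2; luciferase luminescence was read 10 min after reagent addition.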
ELG1 repair inh: qHTS screen for small molecules that inhibit ELG1-dependent DNA repair in human embryonic kidney (HEK293T) cells expressing luciferase-tagged ELG1; HEK293T ELG1-luciferase reporter, luminescence, 16 h; DNA damage induced by 5-fluorouridine; Potency, µM (doses to about 46.1 µM), for inactives: at the highest dose activity change, negative = inhibition, usual class: inhibitors; 2.3% of 330,000 active; AID 504467, 2011; also: % is scaled to controls: 0 for no effect and ±100 for the full control effect; nearly all actives have a fitted effect of over 55% in size
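Quantitative HTS, concentration-response format. 2,000 cells/well co-treated with 5-fluorouridine and compound, 16 hr in 5% CO2 at 37 °C; ONE-Glo luminescence read after 30 min.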
Starred values were filed as active, the others as inactive; ? = inconclusive; . = no result given; [ ] = dose if it differs, or a comment. A selection: hits, their analogues and other compounds. The true share with any hit is near 9.4%. Calls follow the shape of the dose curve; as a rule, active = well fitted curve in the direction sought with a large enough effect; inconclusive = small, poorly fitted or top-dose-only effect, or another doubt; inactive = no such curve, though single readings can be large; an effect the other way counts as inactive or inconclusive. Potency is read from the fitted curve at half-maximal effect.

SMILES	NPC1 promoter act	SMN2 splice up	ELG1 genotoxic	FLuc counter	Rab9 prom act	ELG1 repair inh
CC(=O)Oc1oc(-c2ccccc2)nc1/C=N/c1ccccn1	16.6%	?	?	21.3µM*	25.2%	?
COc1cccc(-c2nn(C)c3sc(C(=O)NCc4ccc(C)o4)cc23)c1	11.6%	15.8µM*	-17.5%	2.0%	6.9%	?
O=C(Nc1ccc(OC(F)(F)F)cc1)c1nc2ccccc2nc1N1CCCCC1	.	.	.	-5.4%	.	.
Cc1ccc(-c2cc(C(=O)n3cnc4ccccc43)c3ccccc3n2)cc1C	?	21.3%	11.7%	3.01µM*	?	?
COc1ccc(-c2noc(CSc3nc4ccccc4[nH]3)n2)cc1	.	0.2%	.	1.7%	.	.
O=C(O)c1cc(-c2ccc(-c3ccccc3)cc2)nc2cc3ccccc3cc12	.	-1.3%[9.22 µM]	.	.	.	.
CCC1CCc2c(sc(NC(=O)C3c4ccccc4Oc4ccccc43)c2C(=O)OC)C1 (stereo not drawn)	.	-20.7%	.	1.0%	.	.
CCOC(=O)Cc1ccc(NC(=O)c2ccccc2Br)cc1	14.1%	24.4%	10.3%	19µM*	12.1%	?
Cc1cc(/C=c2\sc3nc4ccccc4n3c2=O)c(C)n1-c1ccc(C(=O)O)cc1	?	-22.4%	4.7%	15.1µM*	16.4%	?
S=C(NCCSCc1c(Cl)cccc1Cl)Nc1ccccc1	-0.9%	14.0%	-9.5%	-12.5%	-1.1%	-25.4%
Cc1cc(NC(=O)COC(=O)c2cccc(OCc3ccccc3)c2)no1	0.6%	8.2%	3.9%	-0.3%	19.7%	?
COc1ccc(C2=NN(C(=O)c3ccco3)C(c3ccco3)C2)cc1OC (stereo not drawn)	-1.4%	.	-5.1%	15.1µM*	3.1%	-3.2%
O=C(/C=C/c1ccccc1)Nc1cc(NC(=O)/C=C/c2ccccc2)cc(C(=O)O)c1	10.5%	.	-3.7%	13.5µM*	15.7%	-15.4%
COc1ccc(OC)c(-c2cc(C(=O)Nc3c(C)nn(Cc4ccccc4C)c3C)no2)c1	-10.1%	-33.0%	-14.6%	2.0%	-5.8%	25.9µM*
C[C@H](C(=O)c1ccncc1)c1ccccn1	.	-0.2%[9.22 µM]	.	.	.	.
COc1ccc(/C=C/C2=NC(=C\N(C)C)/C(=O)O2)cc1	?	22.7%	?	21.3µM*	?	?
Cc1nnc(NC(=O)c2ccc(-c3cccc(C(F)(F)F)c3)o2)s1	1.8%	?	3.2%	2.8%	11.2%	14.6%
COc1ccc(C(O)c2nc3ccccc3n2C(C)C)cc1 (stereo not drawn)	-9.4%	.	-3.6%	-1.1%	-5.1%	-27.4%
O=[N+]([O-])c1cc(-c2nc(-c3ccccn3)no2)ccc1NCc1ccccc1	.	.	.	-17.7%	.	.
Cc1ccc(-n2c(=O)c3cccnc3n2CC(=O)Nc2cccc(C)c2C)cc1	.	.	.	-6.6%	.	.
CCN(CC)c1ccc(C(=O)NCc2ccc3c(c2)CCN3C(=O)c2ccc(F)cc2)cc1	.	.	.	-15.6%	.	.
Cc1[nH]c2ccccc2c1C(=O)C(=O)Nc1ccc2c(c1)OCCO2	?	.	17.4%	15.1µM*	?	?
Cc1ccc2c(Cl)c(C(=O)NCCc3ccccc3)sc2c1	3.55µM*	15.8µM*	?	6.01µM*	2.51µM*	?
Brc1ccc(-c2csc(NNC3=NCCCCC3)n2)cc1	5.9%	.	-3.0%	19µM*	-6.4%	21.5%
O=C(NCCSCc1c(F)cccc1Cl)Nc1ccccc1	17.7%	.	3.5%	16.9µM*	9.0%	13.5%
O=C(CSc1nnc(-c2ccc(F)cc2)o1)c1ccc2c(c1)OCCO2	0.5%	3.3%	2.3%	-14.6%[2.3 µM]	-0.8%	6.4%
CCCn1c(C)cc(C(=O)CSc2nc3nc(C)cc(C)n3n2)c1C	-1.1%	-18.3%	-0.4%	21.3µM*	-0.4%	?
